Results as given in PubChem BioAssay (NCATS).
Where “and” joins values, the source holds several entries; their conditions need not be identical. Equal values may be shown once. Records with an inconclusive call do not appear. Calls of active or inactive are those of the source. Unless noted, the call rests on the fitted dose curve; in most records, active means well fitted curve in the direction sought with a large enough effect; inconclusive means small, poorly fitted or top-dose-only effect, or another doubt; inactive means no such curve, though single readings can be large; an effect the other way counts as inactive or inconclusive.

Assays:
[1] = qHTS to identify inhibitors of the type 1 interferon - major histocompatibility complex class I in skeletal muscle: primary screen against the NCATS Pharmaceutical Collection (AID 1347407);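 further: luminescence of HiBiT knocked into endogenous HLA-B as interferon-induced MHC class I level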; further: potency means the concentration at half of the fitted maximal effect
Procedure, shortened: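 Immortalized human myoblasts (C25cl48) with HiBiT knocked into endogenous HLA-B*08:01 were stimulated with 4 ng/ml IFN-beta and treated with compounds (8-point, 1:5, top 46 uM final) for 24 h at 37 C; HiBiT lytic luminescence read.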

[2] = qHTS to identify inhibitors of the type 1 interferon - major histocompatibility complex class I in skeletal muscle: primary screen against the NCATS Mechanism Interrogation Plate v5.0 (MIPE) Libary (AID 1347411); further: nearly all actives have a fitted effect of over 65% in size; further: potency means the concentration at half of the fitted maximal effect
Procedure, shortened: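 Seed engineered human myoblasts (HLA-B HiBit) in medium without dexamethasone containing 4 ng/ml IFN-beta; after 1 hr add compound titrations (top 46 uM final). Incubate 24 hrs at 37 C, lyse 10 min with HiBiT reagent, read luminescence.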

[3] = molecular target: Protein phosphatase 1D (Homo sapiens) (UniProt O15297); test: RapidFire Mass Spectrometry qHTS Assay for Modulators of WT P53-Induced Phosphatase 1 (WIP1) (AID 1347424); further: series mostly up to about 63 µM
Procedure, shortened: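 RapidFire MS readout of dephosphorylated VEPPL-S-QETFS product, with 1 uM isotope-labelled peptide standard. Reaction: 10 nM WIP1, 2 uM phosphopeptide substrate, 5 min, room temperature, after 1 h compound preincubation; stopped with 0.5% formic acid.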

[4] = molecular target: Protein phosphatase 1D (Homo sapiens) (UniProt O15297); test: Rhodamine-PBP qHTS Assay for Modulators of WT P53-Induced Phosphatase 1 (WIP1) (AID 1347425)
Procedure, shortened: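 The read-out is the change in Rhodamine-PBP fluorescence (f1 - f0, ex 525/em 598 nm) as Pi is released, read each minute for 11 min. Final reaction: 5 nM WIP1, 10 uM phosphopeptide VEPPL-pS-QETFS, 10 uM Rh-PBP, 50 mM Tris-HCl pH 7.5, 30 mM MgCl2. Compound was preincubated with enzyme for 1 hour at room temperature.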

[5] = Primary qHTS for inhibitors of La Crosse Virus (LACV) - induced cell death in SH-SY5Y cells (AID 1508616);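 further: top concentration of the series differs between compounds; higher means more rescue of cells from virus-induced death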
Procedure, shortened: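 SH-SY5Y, 6000 cells/well; cpd via pin tool in DMSO; LACV 0.01 MOI; 6 d 37C 5% CO2; ATPLite, 5 min RT; luminescence normalized to ±virus DMSO controls.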

[6] = molecular target: Calcium and integrin-binding protein 1 (Homo sapiens) (UniProt Q99828); test: Primary qHTS for Identification of Calcium Integrin Binding Protein 1 (CIB1) Competitor (AID 1508620);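 further: GST tagged CIB1 binding a fluorescein labelled alphaIIb integrin peptide tracer; top concentration of the series differs between compounds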
Procedure, shortened: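 Fluorescence polarization competition: GST-tagged CIB1 (1 uM final) preincubated with compound 15 min at room temperature, then FITC-labelled alphaIIb peptide (100 nM final) added. After 15 min at room temperature, polarization read at Ex 480/Em 540.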

[7] = Counterscreen qHTS for small molecule stabilizers of the endoplasmic reticulum resident proteome: GLuc-NoTag assay (AID 1508627); further: potency means the concentration at half of the fitted maximal effect
Procedure, shortened: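 Counterscreen line: SH-SY5Y-GLuc-NoTag. Seed, 5 h; compound, 19 h; thapsigargin 100 nM, 4 h; 37C/5% CO2. Readout: secreted GLuc luminescence, coelenterazine 0.07x final, no lysis.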

[8] = Confirmatory qHTS for small molecule stabilizers of the endoplasmic reticulum resident proteome: Secreted ER Calcium Modulated Protein (SERCaMP) assay (AID 1508628); further: nearly all actives have a fitted effect of over 40% in size; further: potency means the concentration at half of the fitted maximal effect
Procedure, shortened: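 Reporter secretion upon ER calcium depletion (100 nM thapsigargin, 4 h, 37C) is measured as medium luminescence with coelenterazine, after 16 h compound pretreatment of SH-SY5Y-GLuc-SERCaMP cells; primary at three concentrations up to 38.3 uM, follow-up at 11 (up to 76.6 uM).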

[9] = Primary qHTS for inhibitors of SARS-S pseudo-typed particle cell entry (AID 1479145; calls by dose curve; further: nearly all actives have a fitted effect of over 45% in size)
[10] = Primary qHTS for Huh7 cytotoxicity: counterscreen for inhibitors of MERS-S pseudotyped particle cell entry (AID 1479147; calls by dose curve)
[11] = Primary qHTS for inhibitors of MERS-S pseudo-typed particle cell entry (AID 1479149; calls by dose curve; further: nearly all actives have a fitted effect of over 60% in size)
[12] = Primary qHTS for Vero E6 cytotoxicity: counterscreen for inhibitors of SARS-S pseudo-typed particle cell entry (AID 1479150; calls by dose curve)

Measured: Potency

Sequence of Calcium and integrin-binding protein 1 (Homo sapiens) (Q99828 whole entry, looked up): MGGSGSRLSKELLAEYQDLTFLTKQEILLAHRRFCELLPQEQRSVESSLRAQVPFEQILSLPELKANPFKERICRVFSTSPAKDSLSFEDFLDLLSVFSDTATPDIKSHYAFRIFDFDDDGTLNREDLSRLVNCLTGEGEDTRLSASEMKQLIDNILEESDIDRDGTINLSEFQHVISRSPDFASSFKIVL
Sequence of Protein phosphatase 1D (Homo sapiens) (O15297 whole entry, looked up): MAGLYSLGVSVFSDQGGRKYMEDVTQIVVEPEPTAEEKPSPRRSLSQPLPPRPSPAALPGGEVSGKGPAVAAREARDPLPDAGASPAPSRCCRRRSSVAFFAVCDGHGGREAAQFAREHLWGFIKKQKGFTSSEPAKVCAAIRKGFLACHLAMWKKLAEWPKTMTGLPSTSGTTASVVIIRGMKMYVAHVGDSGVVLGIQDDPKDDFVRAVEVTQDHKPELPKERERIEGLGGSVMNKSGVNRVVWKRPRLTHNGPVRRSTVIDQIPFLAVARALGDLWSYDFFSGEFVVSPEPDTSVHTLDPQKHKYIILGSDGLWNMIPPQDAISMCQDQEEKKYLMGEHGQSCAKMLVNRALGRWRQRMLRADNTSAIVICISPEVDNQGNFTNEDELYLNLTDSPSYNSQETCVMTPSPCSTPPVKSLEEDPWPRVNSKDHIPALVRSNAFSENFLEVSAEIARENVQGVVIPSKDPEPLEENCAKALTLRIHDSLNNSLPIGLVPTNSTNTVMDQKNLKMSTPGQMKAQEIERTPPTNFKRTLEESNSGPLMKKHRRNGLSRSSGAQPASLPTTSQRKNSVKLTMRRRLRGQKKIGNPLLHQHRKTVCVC

C[C@@H]1C[C@@H]([C@H](O)CC2CC(=O)NC(=O)C2)C(=O)[C@@H](C)C1
active: [1] 374 nM | [2] 262 nM | [7] 1.58 µM and 1.12 µM | [8] 224 nM
inactive: [3] | [4] | [5] | [6]

Cc1nnc2n1-c1sc(CCC(=O)N3CCOCC3)cc1C(c1ccccc1Cl)=NC2
not listed: [2] | [7] | [8]
inactive: all other assays above

CCCCC1C(=O)NC(=O)N(C2CCCCC2)C1=O (stereo not drawn)
not listed: [2] | [7] | [8]
inactive: all other assays above

CC(Cc1ccccc1)NCc1ccccc1Cl (stereo not drawn)
not listed: [2] | [7] | [8]
inactive: all other assays above

CCCC[N+]1(C)[C@@H]2CC(OC(=O)[C@H](CO)c3ccccc3)C[C@H]1[C@@H]1O[C@@H]12 (stereo partly drawn)
not listed: [2]
inactive: all other assays above

CCC1(c2cccc(O)c2)CCCCN(C)C1 (stereo not drawn)
not listed: [2] | [5] | [7] | [8]
inactive: all other assays above

C[C@@H]1O[C@@H](O[C@@H]2C=C3CC[C@@H]4[C@H](CC[C@]5(C)[C@@H](c6ccc(=O)oc6)CC[C@]45O)[C@@]3(C)CC2)[C@H](O)[C@H](O)[C@H]1O
inactive: [3] | [4] | [9] | [11] | [6]
active: [1] 3.3 nM | [2] 7.4 nM

C[C@]12CC[C@H](O)CC1=CC[C@@H]1[C@@H]2CC[C@]2(C)C(=O)CC[C@@H]12
not listed: [7] | [8]
inactive: all other assays above

COP(=O)(OC)C(O)C(Cl)(Cl)Cl (stereo not drawn)
not listed: [2] | [7] | [8]
inactive: all other assays above

COc1ccc(CN2CCNCC2)c(OC)c1OC
not listed: [2] | [7] | [8]
inactive: all other assays above

Cc1c(Cl)c(=O)oc2cc(OP(=O)(OCCCl)OCCCl)ccc12
not listed: [2] | [5]
inactive: all other assays above

O=c1n(Cl)c(=O)n(Cl)c(=O)n1Cl
not listed: [2] | [7] | [8] | [11]
inactive: all other assays above

Cc1cccc(Cc2cnc[nH]2)c1C
not listed: [2] | [7] | [8]
inactive: all other assays above

CC(CC(C(N)=O)(c1ccccc1)c1ccccc1)N(C)C (stereo not drawn)
not listed: [2] | [7] | [8]
inactive: all other assays above

CCC1(CC)C(=O)NC(=O)NC1=O
inactive: [1] | [3] | [4] | [5]

CN(C)CCc1c[nH]c2ccc(O)cc12
inactive: [1] | [3] | [4] | [5]

CCOC(=O)c1ncn2c1CN(C)C(=O)c1c(I)cccc1-2
inactive: [1] | [3] | [4] | [10] | [12] | [5] | [6]

CCCC(C)C1(CC)C(=O)N=C(S)NC1=O (stereo not drawn)
inactive: [1] | [3] | [4] | [5] | [6]

C[C@H](CN1CCOCC1)C(C(=O)N1CCCC1)(c1ccccc1)c1ccccc1
inactive: [1] | [3] | [4] | [5] | [6]

O=C(CCCN1CCC(n2c(=O)[nH]c3ccccc32)CC1)c1ccc(F)cc1
inactive: [1] | [3] | [4] | [10] | [12] | [5]

C[C@@H]1CN(C2CCC(C#N)(c3ccc(F)cc3)CC2)CC[C@]1(C(=O)O)c1ccccc1 (stereo partly drawn)
not listed: [2] | [7] | [8] | [9]
inactive: all other assays above

O=C(CBr)Nc1ccc(Cl)cc1C(=O)c1ccccc1F
inactive: [1] | [3] | [4] | [5] | [6]

O=C(NC(=O)c1c(F)cccc1F)Nc1cc(Cl)c(OC(F)(F)C(F)C(F)(F)F)cc1Cl (stereo not drawn)
inactive: [1] | [3] | [4] | [10] | [12] | [5] | [6]

Clc1ccc(C(OCCN2CCCCC2)c2ccccc2)cc1 (stereo not drawn)
inactive: [1] | [3] | [4] | [10] | [12] | [5] | [6]

C=CC[C@]1(O)CC[C@H]2[C@@H]3CCC4=CC(=O)CCC4=C3C=C[C@@]21C
inactive: [1] | [3] | [4] | [10] | [12] | [5] | [6]

CCC1(c2ccccc2)CCC(=O)NC1=O (stereo not drawn)
inactive: [1] | [3] | [4] | [5] | [6]

CC(Cc1ccccc1)NCCCCl (stereo not drawn)
not listed: [2] | [7] | [8] | [9]
inactive: all other assays above

CC(CC(C#N)(c1ccccc1)c1ccccc1)N(C)C (stereo not drawn)
inactive: [1] | [3] | [4] | [5] | [6]

CCc1cc(OC)c(C[C@H](C)N)cc1OC
inactive: [1] | [3] | [4] | [5] | [6]

C[N+]1(CCC(C(N)=O)(c2ccccc2)c2ccccc2)CCCCC1
inactive: [1] | [3] | [4] | [5] | [6]
